The supplement of paper PMC10849652
About 7,900 targets were measured; listed, in parts, are those with a hit and a random draw of the rest. About 0.6% of all pairs of compound and target were hits. Unmarked numbers belong to inactive results.

Assays:
Assay in all cases: log2 fold change, soluble protein after heating vs DMSO (PISA); higher = thermal stabilisation; K562 cells, 10 uM, 30 min; active = over 0.2 and 3.5 SD of the protein, either way, in both replicates (recomputed)
[1] = compound: C#Cc1cccc(Nc2ncnc3cc(OCCOC)c(OCCOC)cc23)c1 [erlotinib]
Outline: (§1)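 Soluble protein was defined as the supernatant after 21,000xg for 90 min. It came from K562 cells at 2×10^6 cells/mL given 10 μM compound for 30 min, heated in aliquots for 3 min across 48°C-58°C, pooled, and extracted in PBS with 0.5% NP-40 at 4°C, and was quantified by TMTpro 16plex LC-MS/MS with equalised channel sums. Thermal stability against control samples, from duplicates, is reported as log2 fold change.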

[2] = compound: C/C(=N\NC(=O)C1=CC(=CC=C1)S(=O)(=O)N2CCOCC2)/C3=C(C=CC(=C3)Cl)O
Outline: as §1

[3] = compound: C1=CC(=C(C=C1Cl)C2=NC3=NC=CN=C3C(=N2)NC4=CC=NC=C4)F
Outline: as §1

[4] = compound: C1=CC(=CC=C1C2=NC3=C(N2)C=C(C=C3)C(=O)N)OC4=CC=C(C=C4)Cl
Outline: as §1

[5] = compound: C1=CC2=C(C=CC(=C2)/C=C\3/C(=O)NC(=NCC4=CC=CS4)S3)N=C1
Outline: as §1

[6] = compound: C1=CC2=NC=CN=C2C=C1/C=C/3\C(=O)NC(=O)S3
Outline: as §1

[7] = compound: C1=CC=C(C=C1)C2=NC(=C(N2)C3=CC=NC=C3)C4=CC(=C(C=C4)Cl)O
Outline: as §1

[8] = compound: C1=CC=C2C(=C1)C3=NNC4=CC=CC(=C43)C2=O
Outline: as §1

[9] = compound: C1CCN(C1)C(=O)NC2=CC=CC(=C2)NC3=NC=C(C(=N3)NCCC4=CN=CN4)Br
Outline: as §1

[10] = compound: C1CN(CCC1(CC2=CC=C(C=C2)Cl)N)C3=NC=NC4=C3C=CN4
Outline: as §1

[11] = compound: C1COCCN1CCN2C3=CC=CC=C3N=C2NC(=O)C4=CC(=CC=C4)[N+](=O)[O-] [IRAK-1-4 Inhibitor I]
Outline: as §1

[12] = compound: C=CC(=O)N1CCC[C@@H](n2nc(-c3ccc(Oc4ccccc4)cc3)c3c(N)ncnc32)C1 [ibrutinib]
Outline: as §1

[13] = compound: CC(=O)c1cnc2ccc(-c3cc(Cl)c(O)c(Cl)c3)nc2c1N[C@H]1CC[C@H](CN(C)C)CC1
Outline: as §1

[14] = compound: CC(C)(C)Cn1c(N)nc2ccc(-c3[nH]c(C(C)(C)C)nc3-c3ccc(F)cc3)nc21 [ralimetinib]
Outline: as §1

[15] = compound: CC(C)(O)CC(=O)NCCn1ccc2ncnc(Nc3ccc(Oc4cccc(C(F)(F)F)c4)c(Cl)c3)c21
Outline: as §1

[16] = compound: CC(C)C1=C2N=C(C=C(N2N=C1)NCC3=CC=CC=C3)NCCCCCCN
Outline: as §1

[17] = compound: CC(C)C[C@@H](C=O)NC(=O)[C@H](CC(C)C)NC(=O)[C@H](CC(C)C)NC(=O)OCc1ccccc1
Outline: as §1

[18] = compound: CC(C)N(C[C@H]1O[C@@H](n2cnc3c(N)ncnc32)[C@H](O)[C@@H]1O)[C@H]1C[C@@H](CCc2nc3cc(C(C)(C)C)ccc3[nH]2)C1 [pinometostat]
Outline: as §1

[19] = compound: CC1=C(C(CC(=O)N1)C2=CC=C(C=C2)C(F)(F)F)C(=O)NC3=C(C=C4C(=C3)C=NN4)F
Outline: as §1

[20] = compound: CC1=C(C2=C(C=C1)C(=O)C3=CC=CC=C3N2CCCN)C
Outline: as §1

UniProt A1L3X0, sequence (A1L3X0 whole entry, looked up): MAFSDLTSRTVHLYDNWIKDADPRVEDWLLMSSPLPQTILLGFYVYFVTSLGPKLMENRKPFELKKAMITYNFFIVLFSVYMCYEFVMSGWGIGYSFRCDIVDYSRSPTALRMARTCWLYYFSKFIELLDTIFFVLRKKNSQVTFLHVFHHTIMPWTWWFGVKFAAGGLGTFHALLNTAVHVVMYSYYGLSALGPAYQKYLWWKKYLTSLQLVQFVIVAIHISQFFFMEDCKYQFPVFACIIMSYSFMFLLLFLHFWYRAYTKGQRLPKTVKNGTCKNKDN
UniProt Q96FC9, sequence (Q96FC9 whole entry, looked up): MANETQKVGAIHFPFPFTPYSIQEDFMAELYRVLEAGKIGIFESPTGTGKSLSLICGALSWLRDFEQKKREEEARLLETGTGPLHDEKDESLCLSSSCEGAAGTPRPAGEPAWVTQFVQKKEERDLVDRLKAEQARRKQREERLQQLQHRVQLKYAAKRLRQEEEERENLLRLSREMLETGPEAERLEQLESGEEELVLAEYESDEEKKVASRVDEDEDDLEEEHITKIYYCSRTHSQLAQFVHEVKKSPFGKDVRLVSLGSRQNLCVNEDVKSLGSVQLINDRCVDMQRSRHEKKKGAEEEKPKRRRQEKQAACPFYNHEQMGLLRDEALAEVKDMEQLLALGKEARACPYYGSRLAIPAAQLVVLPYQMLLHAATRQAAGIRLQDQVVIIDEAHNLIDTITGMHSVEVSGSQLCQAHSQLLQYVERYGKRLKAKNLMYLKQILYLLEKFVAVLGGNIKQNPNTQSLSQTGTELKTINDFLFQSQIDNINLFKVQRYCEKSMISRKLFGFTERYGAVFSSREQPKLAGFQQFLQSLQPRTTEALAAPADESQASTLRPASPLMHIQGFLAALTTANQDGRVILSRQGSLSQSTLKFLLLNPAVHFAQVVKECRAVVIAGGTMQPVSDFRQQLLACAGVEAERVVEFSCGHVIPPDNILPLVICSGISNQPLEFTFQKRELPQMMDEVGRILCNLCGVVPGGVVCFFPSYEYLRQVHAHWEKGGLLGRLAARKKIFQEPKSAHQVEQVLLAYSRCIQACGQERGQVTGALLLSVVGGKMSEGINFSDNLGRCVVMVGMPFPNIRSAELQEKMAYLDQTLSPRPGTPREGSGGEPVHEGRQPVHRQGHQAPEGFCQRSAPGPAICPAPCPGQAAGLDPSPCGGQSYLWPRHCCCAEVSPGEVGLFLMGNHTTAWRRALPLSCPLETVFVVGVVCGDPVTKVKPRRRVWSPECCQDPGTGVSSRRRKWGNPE
UniProt P09668, sequence (P09668 whole entry, looked up): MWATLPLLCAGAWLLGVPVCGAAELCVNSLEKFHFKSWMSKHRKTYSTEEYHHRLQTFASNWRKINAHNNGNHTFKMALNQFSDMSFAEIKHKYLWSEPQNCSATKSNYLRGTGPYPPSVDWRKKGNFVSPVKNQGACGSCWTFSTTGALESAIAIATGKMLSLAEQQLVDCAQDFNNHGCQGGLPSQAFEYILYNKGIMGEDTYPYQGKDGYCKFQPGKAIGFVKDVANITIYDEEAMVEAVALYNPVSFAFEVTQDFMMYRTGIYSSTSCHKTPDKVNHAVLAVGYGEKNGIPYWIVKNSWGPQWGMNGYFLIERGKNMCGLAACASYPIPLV
UniProt Q8N128, sequence (Q8N128 whole entry, looked up): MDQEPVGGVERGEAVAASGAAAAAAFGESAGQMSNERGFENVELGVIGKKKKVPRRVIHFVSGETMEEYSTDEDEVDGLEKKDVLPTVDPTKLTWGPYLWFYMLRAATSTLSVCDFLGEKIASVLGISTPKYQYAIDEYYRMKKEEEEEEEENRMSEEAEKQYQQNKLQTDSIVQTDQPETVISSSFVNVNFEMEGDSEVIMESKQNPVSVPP
UniProt P12259, sequence (P12259 whole entry, looked up): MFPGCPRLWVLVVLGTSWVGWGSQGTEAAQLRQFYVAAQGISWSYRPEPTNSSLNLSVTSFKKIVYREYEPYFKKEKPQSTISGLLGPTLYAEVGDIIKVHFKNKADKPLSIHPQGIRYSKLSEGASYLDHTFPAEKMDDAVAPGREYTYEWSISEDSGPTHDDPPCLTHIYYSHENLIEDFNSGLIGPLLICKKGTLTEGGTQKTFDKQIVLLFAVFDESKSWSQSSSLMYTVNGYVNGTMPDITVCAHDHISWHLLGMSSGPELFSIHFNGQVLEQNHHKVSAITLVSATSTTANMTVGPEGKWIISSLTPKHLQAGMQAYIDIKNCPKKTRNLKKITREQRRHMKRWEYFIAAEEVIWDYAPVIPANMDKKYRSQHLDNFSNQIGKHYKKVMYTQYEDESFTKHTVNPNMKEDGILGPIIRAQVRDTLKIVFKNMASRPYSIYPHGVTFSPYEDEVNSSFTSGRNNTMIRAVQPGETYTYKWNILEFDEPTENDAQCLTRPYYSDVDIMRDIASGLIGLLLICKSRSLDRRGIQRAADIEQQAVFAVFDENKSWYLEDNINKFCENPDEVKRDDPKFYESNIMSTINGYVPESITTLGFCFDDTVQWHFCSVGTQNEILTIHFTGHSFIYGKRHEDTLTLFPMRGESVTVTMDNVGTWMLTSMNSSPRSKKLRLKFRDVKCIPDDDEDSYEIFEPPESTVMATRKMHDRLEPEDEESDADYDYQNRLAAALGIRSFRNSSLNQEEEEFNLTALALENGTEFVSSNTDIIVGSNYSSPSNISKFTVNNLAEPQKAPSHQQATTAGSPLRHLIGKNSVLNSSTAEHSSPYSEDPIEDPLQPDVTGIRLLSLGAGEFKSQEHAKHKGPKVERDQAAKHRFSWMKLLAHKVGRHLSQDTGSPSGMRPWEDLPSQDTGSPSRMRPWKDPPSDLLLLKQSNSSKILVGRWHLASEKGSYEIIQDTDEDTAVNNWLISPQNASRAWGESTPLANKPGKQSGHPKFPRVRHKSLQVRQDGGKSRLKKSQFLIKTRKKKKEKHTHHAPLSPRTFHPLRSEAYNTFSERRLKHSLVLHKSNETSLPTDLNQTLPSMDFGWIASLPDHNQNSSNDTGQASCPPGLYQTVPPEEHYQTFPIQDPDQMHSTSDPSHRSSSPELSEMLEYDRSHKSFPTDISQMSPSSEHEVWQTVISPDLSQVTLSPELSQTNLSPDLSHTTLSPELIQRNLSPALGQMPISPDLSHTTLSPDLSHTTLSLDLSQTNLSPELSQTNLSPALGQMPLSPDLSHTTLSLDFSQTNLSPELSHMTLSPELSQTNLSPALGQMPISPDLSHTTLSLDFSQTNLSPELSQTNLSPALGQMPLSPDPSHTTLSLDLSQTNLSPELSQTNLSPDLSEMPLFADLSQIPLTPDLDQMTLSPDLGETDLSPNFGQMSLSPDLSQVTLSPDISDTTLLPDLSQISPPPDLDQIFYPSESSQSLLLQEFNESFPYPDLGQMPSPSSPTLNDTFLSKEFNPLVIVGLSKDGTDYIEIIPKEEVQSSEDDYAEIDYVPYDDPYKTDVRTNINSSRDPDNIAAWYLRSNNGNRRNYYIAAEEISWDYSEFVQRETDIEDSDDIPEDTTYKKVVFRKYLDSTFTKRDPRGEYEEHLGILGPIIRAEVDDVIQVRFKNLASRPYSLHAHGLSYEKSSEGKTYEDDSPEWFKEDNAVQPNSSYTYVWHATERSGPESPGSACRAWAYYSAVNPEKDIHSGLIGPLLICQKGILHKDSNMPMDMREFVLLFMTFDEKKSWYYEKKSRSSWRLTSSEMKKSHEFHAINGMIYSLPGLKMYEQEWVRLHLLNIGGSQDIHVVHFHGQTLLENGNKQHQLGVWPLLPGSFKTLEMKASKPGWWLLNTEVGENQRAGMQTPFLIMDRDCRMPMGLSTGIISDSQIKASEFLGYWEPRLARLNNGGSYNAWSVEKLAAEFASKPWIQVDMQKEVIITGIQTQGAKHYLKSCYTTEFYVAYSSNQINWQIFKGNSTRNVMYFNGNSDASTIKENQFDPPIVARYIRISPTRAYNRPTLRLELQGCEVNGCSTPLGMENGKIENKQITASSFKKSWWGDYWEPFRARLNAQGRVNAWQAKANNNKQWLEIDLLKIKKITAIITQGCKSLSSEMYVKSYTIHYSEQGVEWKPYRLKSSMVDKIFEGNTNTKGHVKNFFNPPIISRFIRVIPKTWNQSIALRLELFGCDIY
UniProt Q14118, sequence (Q14118 whole entry, looked up): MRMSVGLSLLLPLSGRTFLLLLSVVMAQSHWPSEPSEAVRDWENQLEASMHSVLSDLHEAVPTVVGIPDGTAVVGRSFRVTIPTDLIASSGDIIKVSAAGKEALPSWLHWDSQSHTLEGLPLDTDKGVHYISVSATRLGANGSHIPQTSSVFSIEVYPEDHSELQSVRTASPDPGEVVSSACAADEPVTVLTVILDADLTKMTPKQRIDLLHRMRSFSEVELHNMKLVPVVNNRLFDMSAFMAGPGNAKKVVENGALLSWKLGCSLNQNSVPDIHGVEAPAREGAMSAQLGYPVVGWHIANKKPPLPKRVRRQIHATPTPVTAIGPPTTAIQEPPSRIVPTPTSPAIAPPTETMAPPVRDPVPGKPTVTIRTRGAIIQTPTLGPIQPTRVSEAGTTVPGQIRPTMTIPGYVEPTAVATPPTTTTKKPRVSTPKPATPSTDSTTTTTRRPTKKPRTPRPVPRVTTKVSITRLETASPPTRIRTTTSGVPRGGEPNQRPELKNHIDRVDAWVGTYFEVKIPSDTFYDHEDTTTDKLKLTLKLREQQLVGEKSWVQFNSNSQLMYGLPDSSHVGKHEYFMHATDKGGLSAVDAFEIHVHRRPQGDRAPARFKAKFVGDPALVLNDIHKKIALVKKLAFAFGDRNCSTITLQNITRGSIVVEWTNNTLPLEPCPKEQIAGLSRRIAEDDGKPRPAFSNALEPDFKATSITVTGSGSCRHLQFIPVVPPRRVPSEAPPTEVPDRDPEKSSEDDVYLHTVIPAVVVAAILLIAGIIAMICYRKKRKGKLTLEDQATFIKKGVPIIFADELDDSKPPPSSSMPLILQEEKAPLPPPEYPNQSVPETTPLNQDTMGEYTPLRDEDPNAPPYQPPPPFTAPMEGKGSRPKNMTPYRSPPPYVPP

Target	log2 fold change [1]	log2 fold change [2]	log2 fold change [3]	log2 fold change [4]	log2 fold change [5]	log2 fold change [6]	log2 fold change [7]	log2 fold change [8]	log2 fold change [9]	log2 fold change [10]	log2 fold change [11]	log2 fold change [12]	log2 fold change [13]	log2 fold change [14]	log2 fold change [15]	log2 fold change [16]	log2 fold change [17]	log2 fold change [18]	log2 fold change [19]	log2 fold change [20]
FAM177A1 isoform 2 (UniProt Q8N128)	0.048	0.042	0.038	0.023	0.036	0.02	0.024	-0.037	0.109	0.044	0.042	0.038	0.033	0	-0.242	-0.245	0.029	0.081	0.062	-0.019
CTSH (UniProt P09668)	0.015	-0.054	0.052	0	-0.062	0.048	0.022	-0.011	0.047	0.057	0.009	0.034	0.005	0.104	0.005	-0.142	-0.016	-0.06	0.009	-0.043
DCUN1D1 (UniProt Q96GG9)	-0.038	0.052	0.041	-0.009	0.015	0.001	0.021	-0.014	-0.017	0.024	0.031	0.016	-0.06	-0.047	-0.002	-0.061	-0.022	-0.035	0.014	0.018
CTSB (UniProt P07858)	0.021	-0.037	0.026	0.003	0.038	0.016	0.009	-0.017	0.007	0.04	-0.009	0.032	0.013	-0.044	0.011	-0.426 (active)	0.037	-0.031	0.042	-0.053
F5 (UniProt P12259)	-0.122	0	-0.002	0.061	-0.096	-0.054	-0.018	-0.064	0	0.052	0.006	0.064	0.003	-0.042	0.168	-0.088	0.001	-0.016	-0.017	-0.129
DAG1 (UniProt Q14118)	0.055	0.067	-0.043	0	-0.038	-0.037	-0.154	-0.06	-0.009	0.035	-0.019	-0.024	-0.029	-0.076	0.003	0.169	0.008	0.04	-0.008	0.067
ETNK1 (UniProt Q9HBU6)	0.004	0.128	0.244	-0.001	-0.126	0.035	0.037	0.028	-0.033	-0.119	0.035	-0.05	0.044	-0.017	-0.205	0.087	0.043	0.019	-0.015	0.079
DHRS3 (UniProt O75911)	0.116	0.041	0.11	0.018	0.155	-0.037	0.024	0.074	0.005	0.191	0	0.027	-0.083	0.001	0.143	0.018	-0.017	-0.056	-0.055	0.03
DOCK8 (UniProt Q8NF50)	0.259	0.001	0.182	0.04	-0.092	-0.021	-0.046	0.059	-0.076	-0.071	0.047	0.015	0.029	0.105	-0.198	0.152	0.274	0.059	0.064	-0.121
DAXX (UniProt Q9UER7)	0.212	-0.662 (active)	–	0.037	0.072	0.012	0.055	0.009	-0.148	0.224	0.13	0.091	0.008	0.218	–	0.243	0.088	-0.049	0.078	0.078
CYP24A1 (UniProt Q07973)	-0.042	-0.796 (active)	–	-0.072	0.015	-0.13	0.091	-0.057	0.179	0.046	-0.162	-0.044	0.187	0.412	–	0.069	0.31	0.276	0.083	-0.089
DENND10 (UniProt Q8TCE6)	-0.01	-0.005	-0.049	-0.08	-0.051	0.018	0	-0.04	0.063	0.083	–	0.037	0	-0.003	-0.025	-0.119	0.016	–	0.059	-0.185
DDX11 (UniProt Q96FC9)	0.019	-0.041	0.087	0.005	0.029	0.034	0.215	-0.027	0.032	0.072	0.152	0.001	-0.119	-0.033	-0.003	0.022	0.09	-0.316	-0.02	0.023
ERLIN2 (UniProt O94905)	-0.073	-0.075	-0.054	-0.014	-0.012	0.027	0.021	-0.054	-0.002	-0.097	-0.089	0.001	0.058	0.004	0	-0.296 (active)	0.035	0.093	0.021	0.013
DEGS1 (UniProt O15121)	-0.075	0.076	-0.113	0.145	0.049	-0.003	–	-0.096	-0.245	0.32	–	0.049	0.066	–	0.013	0.074	–	–	-0.118	0.197
ELOVL7 (UniProt A1L3X0)	-0.008	0.062	-0.065	0.009	0.182	–	–	-0.162	0.078	0.065	–	–	0.059	–	-0.177	-0.617 (active)	–	–	–	0.062
DMXL1 (UniProt Q9Y485)	0.059	0.071	-0.006	0.006	0.068	-0.001	0.024	-0.02	0.019	0.034	-0.005	0.002	-0.035	0.028	-0.085	-0.231	0.019	0.042	-0.005	0.069
